This note sets out measurements from PubChem BioAssay (EPA / NIEHS).

Read-out in assay [1]: Tissue Factor, F3 (gene 2152)
In words: BSK_CASM3C_TissueFactor: BioMAP Diversity Plus: CASM3C Assay for Tissue Factor Biomarker Activity (AID 2283052).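 Further: cell surface tissue factor protein level read by ELISA.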 The settings on record: primary human coronary artery smooth muscle cells; actives raise or lower the signal.

Read-out in assay [2]: Interferon-gamma inducible Protein 10 (IP10), CXCL10 (gene 3627)
The assay can be described thus: BSK_hDFCGF_IP10: BioMAP Diversity Plus: hDFCGF Assay for Interferon-gamma inducible Protein 10 (IP10) Biomarker Activity (AID 2283053). The following applies: primary human foreskin fibroblasts; actives raise or lower the signal. The method in brief:
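Primary human foreskin fibroblasts exposed to chemicals for 24 h. IP-10 measured by ELISA; changes fitted bidirectionally against DMSO baseline.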

Read-out in assay [3]: Urokinase-type plasminogen activator receptor (uPAR), PLAUR (gene 5329)
The assay can be described thus: BSK_CASM3C_uPAR: BioMAP Diversity Plus: CASM3C Assay for Urokinase-type plasminogen activator receptor (uPAR) Biomarker Activity (AID 2283054).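 Further: cell-surface uPAR protein level quantified by ELISA.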 The following applies: primary human coronary artery smooth muscle cells; actives raise or lower the signal.

Read-out in assay [4]: Vascular cell adhesion molecule 1 (VCAM1), VCAM1 (gene 7412)
In words: BSK_CASM3C_VCAM1: BioMAP Diversity Plus: CASM3C Assay for Vascular cell adhesion molecule 1 (VCAM1) Biomarker Activity (AID 2283055).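 Further: VCAM-1 protein level quantified by ELISA on the cells.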 The settings on record: primary human coronary artery smooth muscle cells; actives raise or lower the signal.

Read-out in assay [5]: Collagen III, COL3A1 (gene 1281)
In words: BSK_hDFCGF_CollagenIII: BioMAP Diversity Plus: hDFCGF Assay for Collagen III Biomarker Activity (AID 2283056). The following applies: primary human foreskin fibroblasts; actives raise or lower the signal. The method in brief: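 hDFCGF primary human dermal fibroblasts; 24 h chemical exposure; collagen III by ELISA; bidirectional curve fit vs DMSO baseline (gain or loss of signal).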

Read-out in assay [6]: Epidermal growth factor receptor (EGFR), EGFR (gene 1956)
In words: BSK_hDFCGF_EGFR: BioMAP Diversity Plus: hDFCGF Assay for Epidermal growth factor receptor (EGFR) Biomarker Activity (AID 2283057). The settings on record: primary human foreskin fibroblasts; actives raise or lower the signal. The method in brief: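 Primary human foreskin fibroblasts (hDFCGF system), sampled 24 h after dosing; EGFR quantified by ELISA. Bidirectional fit relative to DMSO baseline; SRB total-protein staining in parallel cultures for cytotoxicity.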

Read-out in assay [7]: Interleukin-8 (IL8), CXCL8 (gene 3576)
The assay can be described thus: BSK_hDFCGF_IL8: BioMAP Diversity Plus: hDFCGF Assay for Interleukin-8 (IL8) Biomarker Activity (AID 2283058). The settings on record: primary human foreskin fibroblasts; actives raise or lower the signal. The method in brief: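 ELISA read-out of IL-8 from primary human foreskin fibroblast cultures taken 24 h after dosing; values are bidirectional fits relative to DMSO vehicle.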

Assay [8] can be described thus: BSK_hDFCGF_Proliferation: Cell Proliferation Assessment in the BioMAP Diversity Plus: hDFCGF Assay (AID 2283059).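 Further: curves fitted for both rise and fall of signal versus DMSO baseline.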 The following applies: primary human foreskin fibroblasts. The method, boiled down:
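Sub-confluent human foreskin fibroblast cultures receive test chemical […]. Relative cell number is quantified by sulforhodamine B staining (0.1%, after 10% TCA fixation) at 560 nm, with bidirectional fitting referenced to DMSO.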

Read-out in assay [9]: Macrophage colony-stimulating factor (MCSF), CSF1 (gene 1435)
In words: BSK_hDFCGF_MCSF: BioMAP Diversity Plus: hDFCGF Assay for Macrophage colony-stimulating factor (MCSF) Biomarker Activity (AID 2283060). The following applies: primary human foreskin fibroblasts; actives raise or lower the signal. The method in brief:
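ELISA read-out of M-CSF in human dermal foreskin fibroblast cultures, 24 h after chemical dosing; gain or loss of signal fitted bidirectionally relative to DMSO baseline.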

Assay [10] is described as follows: BSK_hDFCGF_SRB: Viability Assessment in the BioMAP Diversity Plus: hDFCGF Assay (AID 2283061).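 Further: cells exposed to compound for 24 h before the read.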 The settings on record: primary human foreskin fibroblasts. The method, boiled down: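 Primary human foreskin fibroblasts; 24 h post-dose; fixed 10% TCA, stained 0.1% SRB, A560 read; total protein as overt cytotoxicity measure; curves fit bidirectionally vs DMSO control.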

Read-out in assay [11]: TIMP metallopeptidase inhibitor 1 (TIMP1), TIMP1 (gene 7076)
The assay can be described thus: BSK_hDFCGF_TIMP1: BioMAP Diversity Plus: hDFCGF Assay for TIMP metallopeptidase inhibitor 1 (TIMP1) Biomarker Activity (AID 2283062). The settings on record: primary human foreskin fibroblasts; actives raise or lower the signal. The method in brief: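 ELISA readout of TIMP-1 from human dermal foreskin fibroblast cultures 24 h post-dosing. Curves were fitted in both directions against DMSO baseline, with SRB total-protein staining in parallel cultures as a cytotoxicity check.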

Read-out in assay [12]: Monokine induced gamma interferon (MIG), CXCL9 (gene 4283)
In words: BSK_hDFCGF_MIG: BioMAP Diversity Plus: hDFCGF Assay for Monokine induced gamma interferon (MIG) Biomarker Activity (AID 2283063). The settings on record: primary human foreskin fibroblasts; actives raise or lower the signal. The method, boiled down:
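Fibroblasts (human foreskin, primary) dosed, 24 h, MIG by ELISA; fit bidirectional vs DMSO.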

Read-out in assay [13]: Matrix Metallopeptidase 1 (MMP1), MMP1 (gene 4312)
The assay can be described thus: BSK_hDFCGF_MMP1: BioMAP Diversity Plus: hDFCGF Assay for Matrix Metallopeptidase 1 (MMP1) Biomarker Activity (AID 2283064). The following applies: primary human foreskin fibroblasts; actives raise or lower the signal. The method, boiled down: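 Primary human foreskin fibroblasts in the hDFCGF system were dosed with test chemical, and MMP1 was measured by ELISA 24 h later. Values come from bidirectional curve fitting against the DMSO baseline.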

Read-out in assay [14]: Vascular cell adhesion molecule 1 (VCAM1), VCAM1 (gene 7412)
The assay can be described thus: BSK_hDFCGF_VCAM1: BioMAP Diversity Plus: hDFCGF Assay for Vascular cell adhesion molecule 1 (VCAM1) Biomarker Activity (AID 2283065).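 On AC50: VCAM-1 protein level quantified by ELISA after 24 h chemical exposure.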 The following applies: primary human foreskin fibroblasts; actives raise or lower the signal. The method in brief:
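ELISA read-out of VCAM-1 on human skin fibroblasts, 24 h post-dose; gain or loss of signal fitted bidirectionally against DMSO baseline.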

Read-out in assay [15]: Plasminogen activator inhibitor-1 (PAI1), SERPINE1 (gene 5054)
The assay can be described thus: BSK_hDFCGF_PAI1: BioMAP Diversity Plus: hDFCGF Assay for Plasminogen activator inhibitor-1 (PAI1) Biomarker Activity (AID 2283066). The settings on record: primary human foreskin fibroblasts; actives raise or lower the signal. The method, boiled down: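 Human foreskin fibroblast primary cells, 24 h chemical exposure; PAI-1 measured by ELISA. Bidirectional fitting relative to DMSO; parallel cultures stained with SRB for total protein to flag overt cytotoxicity.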

Read-out in assay [16]: Intercellular Adhesion Molecule 1 (ICAM1), ICAM1 (gene 3383)
In words: BSK_KF3CT_ICAM1: BioMAP Diversity Plus: KF3CT Assay for Intercellular Adhesion Molecule 1 (ICAM1) Biomarker Activity (AID 2283067). The settings on record: primary human keratinocytes with fibroblasts; actives raise or lower the signal. The method, boiled down: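 ELISA readout of ICAM-1; KF3CT human skin co-culture (keratinocytes + foreskin fibroblasts), 24 h post-dose; gain/loss fit vs DMSO baseline.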

Read-out in assay [17]: Interferon-gamma inducible Protein 10 (IP10), CXCL10 (gene 3627)
The assay can be described thus: BSK_KF3CT_IP10: BioMAP Diversity Plus: KF3CT Assay for Interferon-gamma inducible Protein 10 (IP10) Biomarker Activity (AID 2283068). The settings on record: primary human keratinocytes with fibroblasts; actives raise or lower the signal. The method in brief: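 ELISA read-out of IP-10 after 24 h chemical dosing of human skin primary co-culture (keratinocytes, foreskin fibroblasts). Gain or loss of signal relative to DMSO, bidirectional curve fit.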

The nature of assay [18]: BSK_KF3CT_SRB: Viability Assessment in the BioMAP Diversity Plus: KF3CT Assay (AID 2283069).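 Further: total protein by sulforhodamine B staining as a cytotoxicity measure; read 24 h after compound addition.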 The following applies: primary human keratinocytes with fibroblasts. The method in brief:
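Human primary keratinocyte plus foreskin fibroblast co-culture exposed to chemicals for 24 h. Total protein measured by 0.1% sulforhodamine B staining after 10% TCA fixation, read at 560 nm; bidirectional fitting versus DMSO baseline.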

Read-out in assay [19]: Interleukin-1 alpha (IL1a), IL1A (gene 3552)
The assay can be described thus: BSK_KF3CT_IL1a: BioMAP Diversity Plus: KF3CT Assay for Interleukin-1 alpha (IL1a) Biomarker Activity (AID 2283070). The settings on record: primary human keratinocytes with fibroblasts; actives raise or lower the signal. The method, boiled down:
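Human keratinocyte plus foreskin fibroblast primary co-culture, sampled 24 h after chemical dosing. IL-1a measured by ELISA; responses fitted bidirectionally against DMSO baseline (negative control), so gain or loss of signal both count.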

Read-out in assay [20]: TIMP metallopeptidase inhibitor 2 (TIMP2), TIMP2 (gene 7077)
The assay can be described thus: BSK_KF3CT_TIMP2: BioMAP Diversity Plus: KF3CT Assay for TIMP metallopeptidase inhibitor 2 (TIMP2) Biomarker Activity (AID 2283071). The settings on record: primary human keratinocytes with fibroblasts; actives raise or lower the signal. The method in brief: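 Co-culture of human primary keratinocytes and foreskin fibroblasts, measured 24 h after chemical dosing. TIMP-2 quantified by ELISA and fitted in both directions relative to DMSO. Cytotoxicity checked in parallel cultures by SRB total-protein staining.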

“And” between values parts separate entries of the source, which are not always exact repeats. Identical values can stand only once. A structure can be active in one record and inactive in another. The source made the active and inactive calls. How the source made its calls: active means hit-call score of the fitted dose curve at least 0.9, where 1 is the maximum; inactive means score below 0.9.

For `O=C(c1ccccc1)C1CCCCC1`, the outcome in [1], in assay [2], in assay [3], in [4], in [5] and in assay [6] was inactive. Also, the result in assay [7], in [8], in [9], in assay [10], in assay [11] and in [12] was inactive. Besides, the result in assay [13], in [14], in [15], in assay [16], in [17] and in [18] was inactive. The result in assay [19] was inactive.
Turning to `CCSC(=O)N(CC(C)C)CC(C)C`, the result in assay [1], in assay [2], in assay [3], in assay [4], in [5] and in [7] was inactive. The outcome in [8], in assay [9], in [10], in assay [11], in assay [12] and in assay [13] was inactive. Further, the result in assay [14], in [15], in assay [16], in [17], in [18] and in [19] was inactive. In addition, the AC50 – broadly, the midpoint of the concentration-response curve, whichever way the signal moves – in [6] was 5.32 µM (active).
Regarding `COC(=O)c1ccc(I)cc1S(=O)(=O)NC(=O)Nc1nc(C)nc(OC)n1`, the result in assay [1], in assay [2], in [3], in assay [4], in assay [5] and in assay [6] was inactive. Also, the result in assay [7], in assay [8], in [9], in assay [10], in [11] and in [12] was inactive. Further, the result in assay [13], in assay [14], in assay [15], in [16], in assay [17] and in assay [18] was inactive. In assay [19], the result was inactive.
Turning to `S=C(S)NCCNC(=S)S.[Mn+2].[S-]C([S-])=NCCN=C([S-])[S-].[Zn+2]`, the AC50 in [1] is 4.17 µM (active) [middle of 4 runs]; in assay [2] it was 10.4 µM (active); in assay [9], 1.41 µM (active); in assay [14], 5.37 µM (active) and 12.4 µM (active). Moreover, the outcome in assay [1], in [2], in assay [3], in assay [4], in [5] and in assay [6] was inactive. In addition, the result in assay [7], in [9], in [10], in [11], in [12] and in assay [13] was inactive. Moreover, the result in assay [14], in assay [15], in assay [16], in [17], in assay [18] and in assay [19] was inactive. Moreover, in [20], the result was inactive.
On to `Oc1ccc(C(c2ccc(O)cc2)C(Cl)(Cl)Cl)cc1`, for which the outcome in [1] and in assay [4] was inactive. The AC50 in [2] is 23.8 µM (active); in [3] it was 11.3 µM (active); in assay [5] it was 11.7 µM (active); in assay [6], 13.3 µM (active); in assay [7] it was 31.3 µM (active); in [8], 13.5 µM (active). The AC50 in [9] was 21.5 µM (active); in [10], 29.3 µM (active); in [11], 14.5 µM (active); in assay [12], 26.7 µM (active); in assay [13], 29.7 µM (active); in [14] it was 20 µM (active). Besides, the AC50 was 25.4 µM (active) in assay [15]; 36.4 µM (active) in assay [16]; 33.2 µM (active) in assay [17]; 24.1 µM (active) in [18]; 32.9 µM (active) in [19].
`OB(O)O`: the result in [1], in assay [2], in assay [3], in assay [4], in assay [5] and in [6] was inactive. The outcome in [7], in [8], in [9], in assay [10], in assay [11] and in assay [12] was inactive. Also, the result in assay [13], in [14], in [15], in [16], in assay [17] and in assay [18] was inactive. In addition, the outcome in assay [19] was inactive.
